# Experimental data as given in PubChem BioAssay (Tox21).
# Where “and” joins values, the source holds several entries; their conditions need not be identical. Identical values can stand only once. Records with an inconclusive call do not appear. Entries that show only a call come without a potency. Where a structure was tested more than once in an assay, its records may differ in their call. Calls of active or inactive are those of the source. Calls come from the whole dose curve; as a rule, active = well fitted inhibition curve with a large enough effect in the repeat runs; inconclusive = weak or mixed curves; inactive = no such curve, though single readings can be large or run the other way.
# Molecular target: Estrogen receptor (Homo sapiens) (UniProt P03372)
# Sequence (P03372 whole entry, looked up): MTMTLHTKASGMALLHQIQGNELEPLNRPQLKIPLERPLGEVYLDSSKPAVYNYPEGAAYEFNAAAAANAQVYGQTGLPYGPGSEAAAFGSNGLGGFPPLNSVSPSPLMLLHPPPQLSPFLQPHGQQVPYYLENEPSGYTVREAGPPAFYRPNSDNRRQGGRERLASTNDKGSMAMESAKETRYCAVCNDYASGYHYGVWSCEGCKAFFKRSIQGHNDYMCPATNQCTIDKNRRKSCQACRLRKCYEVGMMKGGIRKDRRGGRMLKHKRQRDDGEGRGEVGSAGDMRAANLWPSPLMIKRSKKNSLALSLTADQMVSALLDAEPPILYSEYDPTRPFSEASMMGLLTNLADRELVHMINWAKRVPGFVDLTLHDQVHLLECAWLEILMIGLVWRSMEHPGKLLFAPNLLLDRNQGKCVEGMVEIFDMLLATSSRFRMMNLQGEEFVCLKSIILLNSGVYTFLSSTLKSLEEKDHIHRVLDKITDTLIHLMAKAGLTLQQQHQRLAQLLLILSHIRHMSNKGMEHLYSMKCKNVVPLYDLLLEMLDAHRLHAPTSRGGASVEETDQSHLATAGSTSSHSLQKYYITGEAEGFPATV
# Test: qHTS assay to identify small molecule antagonists of the estrogen receptor alpha (ER-alpha) signaling pathway using the BG1 cell line in the presence of 0.1 nM 17-beta-estradiol (AID 1259244); note: nearly all actives have a fitted effect of over 50% in size
# Conditions: VM7Luc4E2 (BG1) ERE-luciferase, antagonist mode, 0.1 nM E2, 22 h; series mostly up to 92.4 µM
# Description: National Center for Advancing Translational Sciences [NCATS]
# NIH Chemical Genomics Center [NCGC]
# U.S. Environmental Protection Agency [EPA]
# National Institutes of Environmental Health Sciences [NIEHS]
# National Toxicology Program [NTP]
# U.S. Food and Drug Administration [FDA]
# Estrogen receptor (ER), a member of the nuclear hormone receptor plays an important role in development, metabolic homeostasis and reproduction. Two subtypes of ER, ER-alpha and ER-beta, have similar expression patterns with some uniqueness in both types. Endocrine disrupting chemicals (EDCs) and their interactions with steroid hormone receptors like ER causes disruption of normal endocrine function. Therefore, it is important to understand the effect of environmental chemicals in ER signaling pathway. For identifying ER antagonists, VM7Luc4E2 cell line was used to screen against Tox21 compound libraries.
# VM7Luc4E2 cell line (provided by Denison MS, University of California) endogenously express full-length ER-alpha and is stably transfected with a plasmid containing four estrogen responsive elements (ERE) upstream of a luciferase reporter gene. The current screening for identification of ER-alpha inhibitors against Tox21 compound libraries used lower concentration (0.1 nM) of 17beta-Estradiol as a stimulator.
# Tox21 Assay Protocol Summary:
# VM7Luc4E2 cells were cultured in phenol red free assay medium containing 10% charcoal stripped FBS for 5 days prior to the assay. The cells were dispensed at 4,000 cells/well in 4 uL of assay medium into white wall/solid-bottom 1536-well plates (Corning Life Sciences, Corning, NY) using a Multidrop Combi (ThermoFisher Scientific, Waltham, MA) dispenser. After the assay plates were incubated at 37C and 5% CO2 for 24 hr, 23 nL of compounds dissolved in DMSO, positive controls or DMSO only was transferred to the assay plates by a Pintool station (Kalypsys, San Diego, CA). The transfer of compounds was followed by the addition of 1 uL of 0.1 nM (final concentration) agonist (17beta-Estradiol)/assay medium using a Flying Reagent Dispenser (FRD, Aurora Discovery, San Diego, CA). The plates were incubated at 37C and 5% CO2 for 22 hr. For luciferase reporter gene assay, 4 uL of ONE-Glo reagent (Promega Corporation, Madison, WI) was added to each well using the FRD and after 30 min incubation at room temperature luminescence intensity was measured using ViewLux plate reader (PerkinElmer, Shelton, CT).
# Potency is the fitted concentration of half-maximal effect.
row,SMILES,Potency
1,O=[N+]([O-])/N=C1\NCCN1Cc1ccc(Cl)nc1,inactive
2,C[C@]12CC[C@H]3[C@@H](CCC4=CC(=O)CC[C@@H]43)[C@@H]1CC[C@@H]2O,inactive
3,CCC1(c2ccc(N)cc2)CCC(=O)NC1=O (stereo not given),inactive
4,O=C1C(Cl)=C(Cl)C(=O)c2ccccc21,12.2 µM (active) and 19.3 µM (active)
5,Clc1cccc(C(Cl)(Cl)Cl)n1,inactive
6,O=C(O)CF,inactive
7,CN(C)c1nc(=O)n(C2CCCCC2)c(=O)n1C,inactive
8,CCCCC(C#N)(Cn1cncn1)c1ccc(Cl)cc1 (stereo not given),inactive
9,Cc1ccc(N=CN(C)C=Nc2ccc(C)cc2C)c(C)c1,inactive
10,Cc1ccc([N+](=O)[O-])cc1,inactive
11,CN(C)P(=O)(N(C)C)N(C)C,inactive
12,Oc1ccc(Cl)cc1Cl,inactive
13,CCN(CC)C(=O)C(C)Oc1cccc2ccccc12 (stereo not given),61.1 µM (active)
14,CC[n+]1c(-c2ccccc2)c2cc(N)ccc2c2ccc(N)cc21,27.2 µM (active) and 21.1 µM (active)
15,COc1ccc(C=O)cc1OC,inactive
16,C[N+](C)(C)CC(=O)[O-],inactive
17,CC(C)(c1ccccc1)c1ccc(O)cc1,61.1 µM (active)
18,CC(C)(c1ccc(OCC2CO2)cc1)c1ccc(OCC2CO2)cc1 (stereo not given),inactive
19,CCCCOC(=O)COC(=O)c1ccccc1C(=O)OCCCC,inactive
20,CCCCCCCC[N+](C)(CCCCCCCC)CCCCCCCC,1.22 µM (active) and 15.4 µM (active)

row,SMILES,Potency
1,CC(C)COC(=O)c1ccccc1C(=O)OCC(C)C,inactive
2,N#Cc1nn(-c2c(Cl)cc(C(F)(F)F)cc2Cl)c(N)c1S(=O)C(F)(F)F (stereo not given),6.9 µM (active) and 21.1 µM (active)
3,Clc1ccccc1-c1nnc(-c2ccccc2Cl)nn1,inactive
4,ClC(Cl)=C(Cl)C(Cl)=C(Cl)Cl,inactive
5,CC1(C)Cc2cccc(O)c2O1,inactive
6,Cn1c(-c2ccccc2)cc(-c2ccccc2)[n+]1C,5.44 µM (active) and 24.3 µM (active)
7,CC1(C)C(C(=O)OC(C#N)c2cccc(Oc3ccccc3)c2)C1(C)C (stereo not given),54.9 µM (active) and inactive
8,OCCOCCO,inactive
9,CC(C)(c1ccccc1)c1ccc(O)c(C(C)(C)c2ccccc2)c1,60.6 µM (active)
10,O=NN(c1ccccc1)c1ccccc1,inactive
11,CCOP(=S)(OCC)SCn1c(=O)oc2cc(Cl)ccc21,inactive
12,C[N+](C)(C)C,inactive
13,CCOS(=O)(=O)OCC,inactive
14,CNC(=S)S,inactive
15,CCCCCCCCCCCCCl,inactive
16,CCCCOCCOC(C)=O,inactive
17,COc1ccc(O)c(C(C)(C)C)c1,inactive
18,ClCc1ccccn1,inactive
19,Cc1cccc(N=Nc2ccc(N(C)C)cc2)c1,inactive
20,CCC[CH2][Sn]([Cl])([Cl])[CH2]CCC,1.23 µM (active) and inactive
